About 83,000 compounds went through this panel and 20% of them were active in at least one assay; those are over-represented in the sample as a whole.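 Step 1: grow cells in 96-well plates. Step 2: add test compound at a single concentration. Step 3: incubate 48 h. Step 4: record percent growth.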 Active and inactive are the calls of the source. How the source made its calls: active means growth percent below 10; inactive means the rest.

This test relates to MDA-MB-468 breast. The test is described as follows: NCI-60 one-dose screen, 48 h (100 = growth as untreated, 0 = no growth, -100 = all killed). Conditions: 10 µM unless noted.
Consider `CC1=CCc2ccccc21`, for which the growth was 115% (inactive).

Turning to `CCCCN(CCCC)c1ccc(C(=NC(C)CCCN(CC)CC)c2ccc(N(C)C)cc2)cc1` (configuration not stated), the growth was -85.8% (active).

Take `O=C1/C(=C\c2ccc(Br)o2)SC(=S)N1CCc1ccc(O)cc1`: the growth was 28.2% (inactive).

In the case of `CCOC(=O)C1=C(C(=O)c2ccccc2)C(c2cccc([N+](=O)[O-])c2)C(C(=O)c2ccccc2)=C(C(=O)OCC)N1`, the growth is 83.2% (inactive).

As for `CCCc1cc2cc(-n3nc(CC)c4c3CC(C)(C)CC4=O)cc(NC3CCC(O)CC3)c2c(=O)[nH]1` (configuration not stated), the growth was -22.7% (active).

As to `NC(=O)c1c(NC(=O)c2ccccn2)sc2c1CCC(=O)C2`, the growth is 6.36% (active).

As for `N#Cc1ccc(NC2c3ccccc3CC2O)cc1` (configuration not stated), the growth was 107% (inactive).

For the compound `CCNC(=O)C#Cc1ccc2c(C(=Nc3ccc(CN(C)C)cc3)c3ccccc3)c(O)[nH]c2c1`, the growth was 17.2% (inactive).

Regarding `CC(C)OC(C(=O)O)c1ccccc1` (configuration not stated), the growth is 113% (inactive).

For `COc1cc2c(c(OC)c1OC)-c1ccc(SC)c(=O)cc1[C@@H](NC1OC(CO)C(O)C(O)C1O)CC2` (some centres not stated), the growth is 23.6% (inactive).

For the compound `O=C(Nc1cccc([N+](=O)[O-])c1)c1cccc(C(=O)Nc2cccc([N+](=O)[O-])c2)c1`, the growth was 67.1% (inactive).

For the compound `CC(=O)NNC(=O)c1sc(NC(C)=O)nc1C`, the growth was 104% (inactive).

For the compound `O=C(Nc1nonc1-c1ccccc1)c1ccc(C(F)(F)F)cc1`, the growth was 101% (inactive).

On to `CCOC(=O)c1c(C)nc2ccccc2c1/C=C/c1ccccc1`, for which the growth is 24.7% (inactive).

Consider `Cc1c2ccccc2c(C)c2c1ccc1ccccc12`, for which the growth is 20.5% (inactive).

As for `CSc1nc(NCc2ccccc2)c(C#N)c(-c2cccc([N+](=O)[O-])c2)n1`, the growth is 110% (inactive).

As to `Nc1c(C(=O)Nc2cccc(F)c2)sc2nc3c(cc12)C(=O)CCC3`, the growth was 33.2% (inactive).

On to `Cc1cc(N/N=C/c2nc(-c3ccc(Cl)cc3)oc2C)c2cc(Br)ccc2n1`, for which the growth is -36.6% (active).

Turning to `CSc1nc(N)nc2c1ncn2C`, the growth was 108% (inactive).

On to `CCCCCCCCCc1cc[n+](CC(=O)c2ccc([N+](=O)[O-])cc2)cc1`, for which the growth is -18.6% (active).

As to `CSc1nc2c(c(=O)n1C)C(c1ccccc1)C1=C(N2)/C(=C/c2ccccc2)CCC1` (configuration not stated), the growth is 34.7% (inactive).

As to `C[C@H]1O[C@@H](O[C@H]2[C@@H](O)C[C@H](O[C@H]3[C@@H](O)C[C@H](O[C@H]4CC[C@]5(C)C6CC[C@]7(C)[C@@H](C8=CC(=O)OC8)CC[C@]7(O)C6CC[C@@H]5C4)O[C@@H]3C)O[C@@H]2C)C[C@H](O)[C@@H]1O` (some centres not stated), the growth is -60% (active).

With `CC(C)[N+]1(C)C2CC[C@@H]1CC(OC(=O)C(CO)c1ccccc1)C2` (some centres not stated), the growth is 109% (inactive).

With `CCOc1cc(NC(=O)c2ccccc2)c(OCC)cc1N`, the growth was 112% (inactive).

For `Cc1cc2c(-c3nc4ccccn4c3NC34CC5CC(CC(C5)C3)C4)c(O)c(O)cc2c(O)c1-c1c(C)cc2c(-c3nc4ccccn4c3NC34CC5CC(CC(C5)C3)C4)c(O)c(O)cc2c1O`, the growth was -10.7% (active).

As to `COc1ccc2nc(-c3ccc(Cl)cc3)cc(-c3nnc(SC/C(=N/O)c4ccccc4)o3)c2c1`, the growth is 9.96% (active).

Consider `Cc1nc2sc(C(=O)Nc3cccc4ccccc34)c(N)c2cc1C(=O)/C=C/c1ccccc1`, for which the growth is -3.46% (active).

Take `CC(=O)Nc1c(Cl)cc2c(c1Cl)Cc1cc([N+](=O)[O-])ccc1-2`: the growth is -27.8% (active).

In the case of `CC(C)SC1=NC(=C(C(=N1)NC2=ClC=CC=C2)C#N)C3=CC=CC=C3`, the growth was 43% (inactive).

In the case of `Cc1nc(Nc2ccc(N)cc2)c2ccccc2n1`, the growth is 86.9% (inactive).

For `CC(C)OCC(CCl)OC(=O)Nc1ccccc1` (configuration not stated), the growth was 112% (inactive).

Take `c1ccc(-c2n(Cc3ccc4ccccc4c3)c3c4ccccc4c4ccccc4c3[n+]2Cc2ccc3ccccc3c2)cc1`: the growth is -75.5% (active).

Turning to `CC1=C(C(=O)OCC2CCN(C(=O)OC(C)(C)C)CC2)[C@@H](c2cccc(C#N)c2)C2=C(CC(C)(C)CC2=O)N1`, the growth was 52.2% (inactive).

Take `N#Cc1nc(-c2ccccc2)oc1S(=O)(=O)N1CCN(c2ccc(F)cc2)CC1`: the growth is 44.8% (inactive).

Consider `CC1(C)CC[C@]23CC[C@]4(C)[C@H](CC[C@@H]5[C@@]6(C)C/C(=C/O)C(=O)C(C)(C)[C@@H]6CC[C@]54C)[C@H]2[C@H]1OC3`, for which the growth was 119% (inactive).

As for `Cn1c2ccccc2c2nn(C(=O)c3ccccc3)c(=O)nc21`, the growth was 107% (inactive).

In the case of `Cn1ccc(=O)c(C(=O)Nc2nsc3ccc([N+](=O)[O-])cc23)c1`, the growth was 87.1% (inactive).

Source of the values: PubChem BioAssay (NCI).
